Compound activity (PubChem)
KB-3-1 tox = KB-3-1 parental cell cytotoxicity; KB-3-1 viability, CellTiter-Glo ATP luminescence, 72 h; Potency, µM (titrated, usually from 46.1 µM), actives largely listed as cytotoxic; 400,000 tested, 1.4% active; AID 1347075; note: nearly all actives have a fitted effect of over 60% in size
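KB-3-1 parental drug-naive adenocarcinoma cells in DMEM/10% FBS, incubated 72 h at 37 C with pin-transferred compounds across a concentration series. Viability by CellTiter-Glo luminescence; concentration-response curves fitted after normalization.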
hERG WT inh = KCNH2 (human, wildtype) channel inhibition. Q12809. U2OS, BacMam KCNH2, thallium flux FluxOr; hits give low values. 340,000 tested, 0.37% active. activity change, % at 1.84 µM. AID 720551;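 active = maximum activity change below -70%; inconclusive = maximum activity change between -70% and -50%; inactive = maximum activity change above -50%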
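U2OS cells transduced with wild-type KCNH2 virus are loaded with FluxOr dye for 45 min, and thallium flux is measured in kinetic reads before and after stimulation buffer. Rate constants are normalized to DMSO controls.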
SW480 rerep = inducers of DNA re-replication in SW480 colon cancer cells. AID 624297. Potency, µM (titrated, usually from 46.1 µM), most hits filed as activators. SW480 DNA re-replication, Hoechst DNA content imaging, 48 h. 340,000 tested, 1.8% active; note: nearly all actives have a fitted effect of over 55% in size
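Hoechst fluorescence of nuclei (405 nm excitation, 500-530 nm emission) measured by plate-scanning imager after 48 hr compound exposure at 37 C; re-replication scored as increased number of nuclei with elevated intensity.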
KB-V1 cytotox = kills drug-selected multidrug resistant KB-V1 cells; KB-V1 MDR cells viability, CellTiter-Glo, 72 h; Potency, µM (highest dose often 46.1 µM), most hits filed as cytotoxic; 400,000 tested, 3.4% active; note: nearly all actives have a fitted effect of over 60% in size
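Compound-treated KB-V1 multidrug-resistant cells, 72 h, 37 degrees C; viability by CellTiter-Glo. Fitted qHTS curves give the values.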
MCF10A rereplic = DNA re-replication induction in MCF 10a cells; MCF 10A DNA re-replication, Hoechst nuclear intensity, 48 h; Potency, µM (doses to about 46.1 µM), actives largely listed as activators; 350,000 tested, 2.9% active; AID 624296; note: nearly all actives have a fitted effect of over 50% in size
KCNH2 3.1 inh = KCNH2 3.1 (human) potassium channel inhibition; U2OS KCNH2 3.1, thallium flux FluxOr; hits give low values; activity change, % (tested at about 1.8 µM); 340,000 tested, 0.95% active; AID 720553;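 active = maximum activity change below -70%; inconclusive = maximum activity change from -70% to -50%; inactive = maximum activity change above -50%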;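 note: thallium influx rate constant from kinetic fluorescence after stimulation buffer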
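U2OS cells transduced with KCNH2 3.1 mutant virus (1.77 x 10^8 /mL, 4 h), plated overnight at 37 C, loaded 45 min with FluxOr dye plus Red40 quencher. Thallium flux rate constant from kinetic reads after stimulation buffer, normalised to controls.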
Hits are given with their value; n = inactive; u = inconclusive; x = no result given; ! = not active in a repeat; [ ] = remark or other dose. An excerpt weighted towards active compounds, which were near 7.6% of everything screened. Unless noted, calls come from the whole dose curve; as a rule, active = well fitted curve in the direction sought with a large enough effect; inconclusive = small, poorly fitted or top-dose-only effect, or another doubt; inactive = no such curve, though single readings can be large; an effect the other way counts as inactive or inconclusive.

SMILES	KB-3-1 tox	hERG WT inh	SW480 rerep	KB-V1 cytotox	MCF10A rereplic	KCNH2 3.1 inh
Nc1nc(SCc2ccccc2)c2[nH]cnc2n1	n	n	n	n	n	n
CN(C)C(=O)NC1c2ccccc2-c2ccccc21	n	n	n	n	n	n
O=C(N/N=C/C=C\c1ccccc1)c1cnccn1	n	n	n	n	n	n
COc1ccc(CCN2C(=O)CC(C(N)=O)SC2=Nc2ccccc2)cc1OC (configuration not stated)	n	n	n	21µM	n	n
CCCCc1ccc(C2C3=C(CC(C)(C)CC3=O)NC3=C2C(=O)c2ccccc23)cc1 (configuration not stated)	u	n	n	16µM	n	u
CCc1ccc(OCC(=O)Nc2cc(S(=O)(=O)CC)ccc2O)cc1	n	n	n	16µM	n	n
O=C(NCCN1CCOCC1)c1ccc(Cl)cc1O	n	n	n	n	n	n
Cc1cc(C)c2nc(N3C(=O)C(O)=C(C(=O)c4ccco4)C3c3ccco3)sc2c1 (configuration not stated)	n	n	16µM	n	18µM	n
c1coc(-c2nnc(SCc3nc4ccccc4[nH]3)o2)c1	u	n	n	15µM	n	n
COc1ccccc1N1CCN(Cc2cc(=O)oc3cc(C)cc(C)c23)CC1	n	x	x	n	x	x
c1ccc(-c2nc3cc4ccccc4cc3[nH]2)nc1	u	n	n	u	n	n
Cc1cc(O)c(NC(=S)NC(=O)c2ccc(-c3ccc(Cl)cc3)o2)cc1C	n	n	n	n	16µM	n
COc1ccccc1NS(=O)(=O)c1cc(NC(=O)COc2ccccc2F)ccc1N1CCOCC1	n	n	n	4.61µM	n	n
COc1ccc(C(=O)NC(Cn2ccnc2)C(C)(C)C)cc1OC1CCN(C(C)C)CC1 (configuration not stated)	u	n	n	n	n	n
COc1ccc(C2C3=C(CCCC3=O)Nc3ccc4ncccc4c32)cc1OC (configuration not stated)	n	n	n	n	n	n
O=[N+]([O-])c1ccc(C(c2sc3nc(-c4ccco4)nn3c2O)N2CCN(c3cccc(Cl)c3)CC2)cc1 (configuration not stated)	n	x	x	n	x	x
COc1ccc(C2c3cc(OC)c(OC)cc3CCN2C(=O)c2ccccc2Br)cc1OC (configuration not stated)	n	n	u	n	n	n
Cc1ccc(C)c2c1cc(C)c1nnc(SCC(=O)N3CCCc4ccccc43)n12	u	n	n	9.2µM	n	n
O=[N+]([O-])c1cccc(COc2ccccc2CN2CCOCC2)c1	n	n	n	n	n	n
CN(Cc1ccccc1)C(=O)CC(c1ccccc1)c1cc(Cl)ccc1O (configuration not stated)	u	n	u	13µM	u	n
CCC[N+](C)(C)c1ccc(/C=C/c2ccncc2)cc1	1.46µM	x	x	n	x	x
COc1ccc(N2CCN(CCNS(=O)(=O)c3ccc(C)cc3)CC2)cc1	n	n	n	n	n	n
COc1cc(OC)cc(-n2nnnc2SCC(=O)N2CCCc3ccccc32)c1	n	n	n	n	n	n
CCOc1ccc(CCNC(=O)C2CC(=O)N(c3ccccc3OCC)C2)cc1OCC (configuration not stated)	n	n	n	n	n	n
Cc1cc(NCCCn2ccnc2)n2nc(C)c(-c3ccccc3)c2n1	n	n	n	u	n	n
SMILES	KB-3-1 tox	hERG WT inh	SW480 rerep	KB-V1 cytotox	MCF10A rereplic	KCNH2 3.1 inh
Nc1nc(CCl)nc(Nc2ccccc2)n1	u	n	6.5µM	u	u	n
O=C(NCc1ccccc1Cl)c1ccc(NC(=O)N2CCSc3ncccc32)cc1	n	x	x	u	x	x
Cc1ccc(OCCNS(=O)(=O)c2ccc(N3CCCC3=O)cc2)cc1C	u	n	u	16.4µM	n	n
CCc1cccc(C)c1NC(=O)COC(=O)c1cc([N+](=O)[O-])ccc1N1CCOCC1	n	n	n	n	n	n
COc1ccc(C(=O)Nc2sc3c(c2C#N)CCN(C(C)=O)C3)cc1	8.2µM	n	23µM	u	23µM	x
O=C(COC(=O)c1ccc(Cl)cc1[N+](=O)[O-])NCc1ccco1	n	n	n	n	n	n
CN(C)c1ccc(NC(=S)c2ccccn2)cc1	15µM	n	u	u	n	n
COc1ccc(OC)c(N(C)S(=O)(=O)c2cc3c(cc2C)NC(=O)CO3)c1	n	n	n	n	n	n
Cc1ccc(NC(=O)CSc2nc3ccccc3c3nc4ccccc4n23)cc1	0.92µM	n	0.651µM	1.64µM	1.46µM	n
Cc1ccc(C(=O)Nc2ccc(Nc3ccccc3)cc2)cc1C	n	n	u	n	n	n
O=C(O)C(CCc1ccccc1)N1CCOCC1 (configuration not stated)	n	n	x	u	x	n
Cc1ccc(C)c(NC(=O)CN2C(=O)CSc3nc(C)cc(C)c32)c1	u	x	x	n	x	x
CCCc1c(-c2cccc(Br)c2)ncn1Cc1cccc(-c2ccccc2)c1	u	x	x	16µM	x	x
COc1ccc(OC)c(C2C(C(=O)c3cc4ccccc4o3)=C(O)C(=O)N2c2cc(C)on2)c1 (configuration not stated)	u	n	n	3.66µM	n	n
O=c1c2cc(Br)ccc2[nH]c(=S)n1Cc1ccccn1	n	n	n	16µM	n	n
CCOC(=O)COc1c(Cl)cc(/C=C2\N=C(C)OC2=O)cc1OC	n	n	n	n	n	n
O=C(Cn1c(SCC(=O)Nc2ccc(F)cc2)nc2ccccc21)NCc1ccc(Cl)cc1	n	x	x	n	x	x
COc1ccc(N2CC3=C(C2=O)C(c2ccc(Br)cc2)NC(=O)N3C)cc1 (configuration not stated)	n	x	x	26µM	x	x
CCCCSc1nnc([C@H](C)NC(=O)OC(C)(C)C)o1	n	n	n	13µM	n	n
CCc1ccc(CNC(=O)c2cccc(-n3c(C)nc4cccnc43)c2)cc1	n	x	x	u	x	x
Cc1nn(-c2ccccc2)c(N2CCCC2)c1/C=N/NC(=S)Nc1ccc(F)cc1	u	n	5.8µM	n	n	n
Nc1cccc(CCc2nc3cc4ccccc4cc3[nH]2)c1	5.17µM	n	3.66µM	5.8µM	7.31µM	n
CCCC(=O)N1CCC1(C)C(=O)Nc1ccc2nc(C)ccc2c1 (configuration not stated)	n	x	x	n	x	x
Nc1ccc(-c2cc3ccccc3oc2=O)cc1	n	n	n	n	n	n
CCCCC(OC(=O)c1ccco1)C(=O)NCc1ccc(C)cc1 (configuration not stated)	n	n	n	u	n	u
